Source: PubChem BioAssay (National Center for Advancing Translational Sciences (NCATS))
ATXN viability: reduces viability in counter-screen for ATXN expression inhibitors; S2 cells (HEK-293 line with an ATXN2-luciferase reporter) viability, CellTiter-Fluor protease fluorescence, 24 h; Potency, µM (titrated, usually from 56.7 µM), most hits filed as cytotoxic; hit rate 0.49% among 400,000; note: nearly all actives have a fitted effect of over 40% in size
ATXN2 expr inh: reduces ATXN2 reporter expression in HEK-293 cells; HEK-293 ATXN2-luciferase reporter, luminescence, 24 h; Potency, µM (titrated, usually from 57 µM), inactives show top-dose activity change, negative = inhibition, usual class: inhibitors; hit rate 0.72% among 360,000; note: % is set by controls: 0 for no effect and ±100 for the full control effect; nearly all actives have a fitted effect of over 55% in size
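ATXN2-luciferase reporter cells (luciferase flanked by upstream and downstream ATXN2 gene portions) were treated 24 h at 37 °C with compounds at up to 57 uM. SteadyGlo luminescence gave expression; GF-AFC fluorescence gave viability.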
TGFb inhibitor: blocks TGF-b signaling; HepG2 CAGA-GFP TGF-b/SMAD3 reporter, GFP fluorescence, 18 h; TGF-beta stimulated, 500 pg/mL final; Potency, µM (highest dose often 46.1 µM), for the others: top-dose activity, negative = inhibition, actives largely listed as inhibitors; hit rate 1.2% among 410,000; AID 588855; note: % is set by controls: 0 for no effect and ±100 for the full control effect; nearly all actives have a fitted effect of over 65% in size
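HEPG2 CAGA-GFP, 1000 cells/well; 2 h settle, 37 C; cpd via pin tool; TGF-b 500 pg/mL final; 18 h, 37 C; GFP imaging ex488/em500-530; %Activity normalised to -TGF-b and +DMSO controls; CRC fit, curve class.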
A549 viability: kills or reduces viability of A549 cells in Nrf2 counter-screen. AID 504648. Potency, µM (series often up to 46 µM), for inactives: at the highest dose activity change, negative = cytotoxicity, most hits filed as inhibitors. hit rate 0.16% among 390,000. A549 ARE-Fluc cells, CellTiter-Fluor viability, 18-24 h; note: % is set by controls: 0 for no effect and ±100 for the full control effect
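Cytotoxicity counterscreen: CellTiter-Fluor fluorescence was measured in A549 ARE_Fluc cells after 18-24 h of compound exposure in a concentration series. The subsequent BugLite luminescent read reports ARE-luciferase activity.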
HepG2 tox-1: HepG2 cytotoxicity, counter-screen for TGF-b inhibitors; HepG2 CAGA-GFP viability, ATP luminescence, 18 h; Potency, µM (highest dose often 46.1 µM), inactives show at the top dose activity change, negative = cytotoxicity, usual class: cytotoxic; hit rate 0.76% among 410,000
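CellTiter-Glo luminescence gave cytotoxicity after 18 hours at 37 degrees C. The cells were HepG2 CAGA-GFP in 1% FBS DMEM, stimulated with 500 pg/mL TGF-beta after compound addition. %Activity was normalised to no-cell wells (complete cell-killing) and DMSO (no toxicity), and curves were fitted and classified.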
Nrf2 block: blocks Nrf2 signaling; A549 ARE-Fluc reporter, luciferase luminescence, 18-24 h; hit rate 2.1% among 360,000; Potency, µM (titrated, usually from 46 µM), for the others: at the highest dose activity change, negative = inhibition, hits mostly inhibitors; AID 504444; note: % is set by controls: 0 for no effect and ±100 for the full control effect; nearly all actives have a fitted effect of over 60% in size
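Two sequential reads on A549 ARE_Fluc cells exposed to compound for 18-24 h: a CellTiter-Fluor fluorescence read for viability, then a luciferase luminescence read for Nrf2/ARE activity.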
TGFb confirm: TGF-b pathway inhibition, cherry-pick retest; Potency, µM (series often up to 46.1 µM), for the others: at the top dose activity, negative = inhibition, hits mostly inhibitors; HepG2 CAGA-GFP TGF-b reporter, GFP fluorescence, 18 h; cells stimulated with TGF-beta, 500 pg/mL; shares compounds with TGFb inhibitor; hit rate 63% among 1,600; note: % is set by controls: 0 for no effect and ±100 for the full control effect; nearly all actives have a fitted effect of over 65% in size
HepG2 tox-2: counter-screen for TGF-b inhibitors: cytotoxicity in HepG2 cells; shares compounds with TGFb inhibitor; hit rate 27% among 1,600; HepG2 CAGA-GFP viability, ATP luminescence, 18 h; cells stimulated with TGF-beta, 500 pg/mL; AID 720535; Potency, µM (doses to about 46.1 µM), for inactives: top-dose activity, negative = cytotoxicity, usual class: inhibitors; note: % is set by controls: 0 for no effect and ±100 for the full control effect; nearly all actives have a fitted effect of over 70% in size
TGFb CCL64 inh: blocks TGF-b signaling in CCL64 reporter cells; shares compounds with TGFb inhibitor; CCL64 CAGA-GFP reporter, TGF-b stimulated, GFP fluorescence, 18 h; Potency, µM (series often up to 46.1 µM), for inactives: top-dose activity, negative = inhibition, hits mostly inhibitors; hit rate 41% among 1,600; AID 720536; note: nearly all actives have a fitted effect of over 65% in size
COP TGFb inh: TGF-b inhibition validated with COP promoter | shares compounds with TGFb inhibitor | hit rate 3% among 1,600 | HepG2 COP-GFP TGF-b reporter, GFP fluorescence, 18 h; cells stimulated by added recombinant TGF-beta | Potency, µM (doses to about 46.1 µM), for inactives: at the top dose activity, negative = inhibition, hits mostly inhibitors; note: nearly all actives have a fitted effect of over 70% in size
An asterisk follows results filed as active; i = inactive; ? = inconclusive; . = no result shown. Most compounds without a hit are left out; they make up all but 3.8% or so of the library. Calls come from the whole dose curve; as a rule, active = well fitted curve in the direction sought with a large enough effect; inconclusive = small, poorly fitted or top-dose-only effect, or another doubt; inactive = no such curve, though single readings can be large; an effect the other way counts as inactive or inconclusive. Potency is the fitted concentration of half-maximal effect.

SMILES	ATXN viability	ATXN2 expr inh	TGFb inhibitor	A549 viability	HepG2 tox-1	Nrf2 block	TGFb confirm	HepG2 tox-2	TGFb CCL64 inh	COP TGFb inh
COc1ccc(Nc2nccc(-c3cccc(N)c3)n2)cc1	?	-55%	10µM*	-10%	-11%	?	8.2µM*	5.8µM*	8.2µM*	43%
CCOc1ccccc1C1C2=C(COC2=O)Nc2cc3c(cc21)OCO3 (stereo not given)	?	20%	7.1µM*	?	0%	2%	3.3µM*	-23%	1.8µM*	-24%
CSc1ncccc1C(=O)OCc1cccc([N+](=O)[O-])c1	i	23%	-4%	0%	6%	3%	.	.	.	.
Cc1ccc(Nc2nc(-c3ccncc3)nc3ccccc23)cc1	i	?	8%	?	-12%	?	5%	?	-9%	22%
COc1cc(C2Oc3ccccc3C=C2[N+](=O)[O-])cc(OC)c1OC (stereo not given)	16µM*	.	3.2µM*	?	5.6µM*	?	21µM*	18µM*	4.1µM*	?
Cc1nnc(SCC(=O)N/N=C/c2cn(-c3ccccc3)nc2-c2ccccc2)n1-c1ccccc1	?	-6%	7.1µM*	-29%	0%	16µM*	?	-23%	?	8%
C[C@@H]1CN([C@@H](C)CO)C(=O)c2cccc(NC(=O)Nc3ccc(F)cc3)c2O[C@@H]1CN(C)Cc1ccc(Oc2ccccc2)cc1	18µM*	?	4µM*	-10%	-50%	?	16µM*	?	6.5µM*	42%
O=C1Nc2ccccc2N=C(c2ccc3c(c2)OCO3)C1N(C(=O)c1ccc2ccccc2c1)C1CC1 (stereo not given)	?	2%	13µM*	.	0%	.	23µM*	?	16µM*	51%
COc1ccc(NC(=O)c2cc(C3CCCCN3C(=O)CCCc3ccccc3)on2)c(C)c1 (stereo not given)	i	-14%	-9%	.	-18%	.	.	.	.	.
CCCn1c(N)c(C(=O)CSc2nnc(C3CC3)n2C2CC2)c(=O)[nH]c1=O	i	-19%	-5%	0%	-8%	1%	.	.	.	.
CN1CCN(c2oc(-c3ccc(OCc4ccc(Cl)cc4)cc3)nc2C#N)CC1	.	.	7%	0%	7%	?	.	.	.	.
CC(Oc1ccc(Br)cc1)C(=O)N(Cc1ccccc1)c1c(N)n(Cc2ccccc2)c(=O)[nH]c1=O (stereo not given)	i	.	-16%	.	-25%	.	.	.	.	.
CC(=O)Oc1ccccc1C(=O)C=Cc1cccc([N+](=O)[O-])c1	.	?	7.1µM*	2%	-31%	3%	10µM*	?	5.8µM*	?
O=C(O)c1ccc(Nc2nc(-c3ccccc3)nc3ccccc23)cc1	?	.	-10%	-5%	-29%	?	.	.	.	.
